This note sets out measurements from ChEMBL document CHEMBL3988442, “University of Dundee, Small-Polar-MMV Screening Library” (2021).

The test system of the assay is Trypanosoma brucei. The assay can be described thus: Trypanosoma brucei 72 hour study. It counts as functional, organism-based. On the set-up: scale not given: in the data most compounds retested in dose-response had high values.

Each structure is given as a SMILES string. The campaign covered roughly 66,000 compounds. About 960 (1.5%) showed an effect of 50% or more. The sample as a whole holds a higher share of strong results than the screen did.

Consider `Cn1cccc1CN1CCC2(CC1)CN(c1ccccc1)C(=O)CO2.O=C(O)C(F)(F)F`, for which the “Percent Effect” value (30 µM, 30.03 µM) is on record as -21.68%.
Consider `CCn1ccc(C(=O)N2CCOC(c3nc(-c4cccs4)no3)C2)n1` (centres undefined), for which, for the setting “30.3 µM, […]”, the “Percent Effect” value is recorded as 21.37%.
On the same count and under the same terms, the value for `CCCn1cc(C(=O)N2CCOC(c3nc(-c4cccs4)no3)C2)cn1` (centres undefined) was 19.04%.
`CCCn1ccc(C(=O)N2CCOC(c3nc(-c4cccs4)no3)C2)n1` (centres undefined): the “Percent Effect” value (30 µM, 30.03 µM) turned out to be 67.6%.
On to `Cc1csc(CN2CCC3(CC2)COC(COCC2CC2)C3)n1.O=C(O)C(F)(F)F` (centres undefined), for which the “Percent Effect” value (30.3 µM, […]) was -1.163%.
In the case of `COc1nn(C)c2c1CCCN(C(=O)c1ccc3c(c1)OCO3)C2.O=C(O)C(F)(F)F`, the “Percent Effect” value (30 µM, 30.03 µM) is -20.99%.
For the compound `CC(=O)N1CCN(c2cc(CCN)nc(C3CC3)n2)CC1.Cl`, the “Percent Effect” value (30.3 µM, […]) was 1.602%.
Still for that read-out and setting: for `COCCN1C[C@@H]2CN(Cc3ccc(F)cc3)C[C@@H]2C1=O.O=C(O)C(F)(F)F` the value was -7.407%.
Consider `O=C(O)C(F)(F)F.O=C1[C@H]2CN(Cc3ccco3)C[C@H]2CN1c1ccsc1`, for which, under “30 µM, 30.03 µM”, the “Percent Effect” value was determined as 73.83%.
On the same count and under the same terms, for `O=C(O)C(F)(F)F.O=C1[C@H]2CN(Cc3cccs3)C[C@H]2CN1c1ccsc1` the value was 27.72%; for `O=C(O)C(F)(F)F.O=C1[C@H]2CN(Cc3ccc(F)cc3)C[C@H]2CN1c1ccsc1`, 14.65%; for `CCOCCCn1c(NC(=O)c2ccc(C)nc2)nc2ccccc21`, 8.402%.
Still for that read-out and setting: the value for `CCCn1c(NC(=O)CNC(=O)OCC)nc2ccccc21` was -18.3%.
For `CCOCCCn1c(NC(=O)c2ccnc(C)n2)nc2ccccc21`, under “10 µM”, the “Percent Effect” value was -13.79%.
In the case of `CCOCCCn1c(NC(=O)c2cnc(C)s2)nc2ccccc21`, the “Percent Effect” value (10 µM) was -28.52%.
For the compound `CCOCCCn1c(NC(=O)c2cnn(C)c2)nc2ccccc21`, the “Percent Effect” value (30 µM, 30.03 µM) came to 64.95%.
On to `CCOCCCn1c(NC(=O)c2cnc(C)cn2)nc2ccccc21`, for which the “Percent Effect” value (10 µM) is reported as -41.49%.
On to `CCOCCCn1c(NC(=O)c2scnc2C)nc2ccccc21`, for which the “Percent Effect” value (30 µM, 30.03 µM) was 105.1%.
For the compound `CCN(CC)CCn1c(NC(=O)c2scnc2C)nc2ccccc21`, the “Percent Effect” value (10 µM) is given as 84.6%.
Take `CCOCCCn1c(NC(=O)c2cc(C)on2)nc2ccccc21`: the “Percent Effect” value (10 µM) was -33.65%.
As to `Cc1noc(C)c1CN1CCOCC12CCN(c1ncccn1)CC2.O=C(O)C(F)(F)F`, the “Percent Effect” value (30.3 µM, […]) is on record as -79.15%.
On the same count and under the same terms, the value for `O=C(O)C(F)(F)F.O=C1CCC2(CCCN(CCc3ccccc3)C2)N1Cc1cccnc1` (centres undefined) was -16.68%.
In the case of `CN(C)C(=O)[C@H]1C[C@@H]2CN(S(=O)(=O)Cc3ccccc3)C[C@H]1O2`, for the setting “30 µM, 30.03 µM”, the “Percent Effect” value was found to be 24.58%.
For `COc1ccc(CN2CCO[C@H]3[C@H](OCc4ccncc4)CC[C@@H]32)cc1.O=C(O)C(F)(F)F.O=C(O)C(F)(F)F`, the “Percent Effect” value (30.3 µM, […]) is given as -84.86%.
As to `Cc1nc(CN2CCCC2c2noc(C(C)C)n2)oc1C` (centres undefined), the “Percent Effect” value is, setting by setting: (30.3 µM, […]) 12.42%; (10 mM, 10 mM as filed; unlikely as a test dose) -15.34%.
As for `Cc1ccc(N(Cc2ccco2)C(=O)CC2=NN(C)C(=O)C2)cc1`, for the setting “30 µM, 30.03 µM”, the “Percent Effect” value is -11.27%.
On to `COCC1N(C(=O)c2ccc3c(c2)OCCCO3)[C@H]2CC[C@]1(O)CC2` (some centres undefined), for which the “Percent Effect” value (30.3 µM, […]) is given as -35.32%.
With `O=C(NCc1ccc(-c2ccn[nH]2)cc1)N1CCC(N2CCCC2)C1` (centres undefined), under “30 µM, 30.03 µM”, the “Percent Effect” value was 50.84%.
With `NC(=O)C1CCN(C(=O)NCc2ccc(-c3ccn[nH]3)cc2)CC1`, the “Percent Effect” value (30.3 µM, […]) was -25.22%.
Same read-out and setting: the value for `CNC(=O)C1CCN(C(=O)NCc2ccc(-c3ccn[nH]3)cc2)CC1` was -16.44%.
As for `CN(C)C(=O)CC1CC2(CCN(Cc3ccoc3)CC2)c2ccccc21.O=C(O)C(F)(F)F` (centres undefined), for the setting “30 µM, 30.03 µM”, the “Percent Effect” value was -22.74%.
Consider `CC(NCc1cn(CCC(N)=O)c2ccccc12)c1nncn1C` (centres undefined), for which the “Percent Effect” value (30.3 µM, […]) is listed as -49.32%.
Same read-out and setting: the value for `Cc1ccc(C(C)NCc2cn(CCC(N)=O)c3ccccc23)cc1C` (centres undefined) was 96.45%; that for `CC(C)n1cnnc1CCNCc1cn(CCC(N)=O)c2ccccc12` was -18.24%.
`CC(CN1CCC2(CC1)N=C(c1cccnc1)NC2=O)c1ccccc1` (centres undefined): for the setting “30 µM, 30.03 µM”, the “Percent Effect” value is given as 6.734%.
Take `COCC1CC2(CCN(C(=O)c3occc3C)CC2)CN1C(C)C.O=C(O)C(F)(F)F` (centres undefined): the “Percent Effect” value (30.3 µM, […]) was -8.924%.
For `CCCc1noc(CN2CCCC2c2ccsc2)n1` (centres undefined), the “Percent Effect” value (30 µM, 30.03 µM) was determined as 55.39%.
As for `CCCc1noc(CN2CCCC2c2noc(C3CC3)n2)n1` (centres undefined), where the note is “30.3 µM, […]”, the “Percent Effect” value is recorded as -16.45%.
In the case of `CCCc1noc(CCC(=O)N2CCCC2c2ccsc2)n1` (centres undefined), the “Percent Effect” value (30 µM, 30.03 µM) was -44.02%.
The same measure, in the same setting: the value for `CS(=O)(=O)NCc1cnc2n1CCN(Cc1cccs1)CC2.O=C(O)C(F)(F)F` was -2.909%; that for `O=C(O)[C@@H]1CN(C(=O)CCCc2ccc(F)cc2)C[C@H]1C1CC1` was -8.475%; that for `CN(C)[C@H]1CN(C(=O)CCCc2ccc(F)cc2)C[C@@H]1C1CC1` was 21.51%.
The same measure, in the same setting: for `N[C@H]1CN(C(=O)CCCc2ccc(F)cc2)C[C@@H]1C1CC1` the value was 79.67%.
Same read-out and setting: for `O=C(NCc1cccs1)[C@@H]1CC[C@@H]2[C@@H](CCN2c2ncccn2)O1.O=C(O)C(F)(F)F` the value was -28.93%; for `COc1ccc(C(CN2CCN(C)CC2)Nc2ncccn2)cc1` (centres undefined), -24.12%; for `CCC(Nc1ncccn1)c1ccc(OC)cc1` (centres undefined), 62.75%.
With `CCC(Nc1ncccn1)c1cccnc1` (centres undefined), the “Percent Effect” value (30 µM, 30.03 µM) is recorded as -16.09%.
Still for that read-out and setting: for `CCC(C)Oc1ccc(CNCCNS(C)(=O)=O)cc1Cl` (centres undefined) the value was 0.13%; for `O=C(O)C(F)(F)F.O=C(O)C(F)(F)F.O=C1CC(c2ccncc2)C2(CCN(CCc3ccccc3)CC2)N1` (centres undefined), 36.79%.
Regarding `CS(=O)(=O)N1CCC2(CC1)CC(NCC1CC1)c1ccccc12.O=C(O)C(F)(F)F` (centres undefined), the “Percent Effect” value (30.3 µM, […]) was determined as 3.499%.
Regarding `CN1CC2(CCCN(Cc3ccc(Oc4ccccc4)cc3)C2)OC1=O` (centres undefined), for the setting “30 µM, 30.03 µM”, the “Percent Effect” value was -7.898%.
`CN(Cc1cc(Br)cn1C)C(=O)Cc1cccc(O)c1`: the “Percent Effect” value (30 µM, 30.03 µM) is -57.62%.
On the same count and under the same terms, for `CN(Cc1cc(Br)cn1C)C(=O)c1cccnc1` the value was -39.03%; for `CN(Cc1cc(Br)cn1C)C(=O)Cc1cccnc1`, 102.7%.
Consider `COc1ccc(CN2CC[C@H]3[C@H]2CC(=O)N3Cc2cccc(C)n2)cc1.O=C(O)C(F)(F)F.O=C(O)C(F)(F)F`, for which the “Percent Effect” value (30.3 µM, […]) is listed as -40.33%.
As to `Cc1cc(N2CCN(C(=O)c3cc(Cl)c[nH]3)CC2)nc(N)n1`, the “Percent Effect” value (30 µM, 30.03 µM) is reported as 109.2%.
Turning to `Cc1cc(N2CCN(C(=O)c3cc(Cl)c[nH]3)CC2)nc(C(C)C)n1`, the “Percent Effect” value (30 µM, 30.03 µM) is given as -55.97%.
`Cc1cc(N2CCN(C(=O)c3cc(Cl)c[nH]3)CC2)nc(C)n1`: for the setting “30 µM, 30.03 µM”, the “Percent Effect” value is on record as -21.87%.
